Screening results deposited in PubChem BioAssay by several laboratories.
CD11b adhes inh – inhibitors of CD11b/CD18 adhesion to fibrinogen, primary screen, K562 cells, luminescence; Integrin beta-2 (Homo sapiens) + Integrin alpha-M (Homo sapiens), P05107+P11215; ATPlite luminescence; Mn2+ added to activate the integrin; inhibition, % at 10 µM; 0.54% of 93,000 active;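 active = primary inhibition of 50% or more at 10 µM, then 40% or more on retest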
Target sequence (P05107 whole entry, looked up, other chains not shown): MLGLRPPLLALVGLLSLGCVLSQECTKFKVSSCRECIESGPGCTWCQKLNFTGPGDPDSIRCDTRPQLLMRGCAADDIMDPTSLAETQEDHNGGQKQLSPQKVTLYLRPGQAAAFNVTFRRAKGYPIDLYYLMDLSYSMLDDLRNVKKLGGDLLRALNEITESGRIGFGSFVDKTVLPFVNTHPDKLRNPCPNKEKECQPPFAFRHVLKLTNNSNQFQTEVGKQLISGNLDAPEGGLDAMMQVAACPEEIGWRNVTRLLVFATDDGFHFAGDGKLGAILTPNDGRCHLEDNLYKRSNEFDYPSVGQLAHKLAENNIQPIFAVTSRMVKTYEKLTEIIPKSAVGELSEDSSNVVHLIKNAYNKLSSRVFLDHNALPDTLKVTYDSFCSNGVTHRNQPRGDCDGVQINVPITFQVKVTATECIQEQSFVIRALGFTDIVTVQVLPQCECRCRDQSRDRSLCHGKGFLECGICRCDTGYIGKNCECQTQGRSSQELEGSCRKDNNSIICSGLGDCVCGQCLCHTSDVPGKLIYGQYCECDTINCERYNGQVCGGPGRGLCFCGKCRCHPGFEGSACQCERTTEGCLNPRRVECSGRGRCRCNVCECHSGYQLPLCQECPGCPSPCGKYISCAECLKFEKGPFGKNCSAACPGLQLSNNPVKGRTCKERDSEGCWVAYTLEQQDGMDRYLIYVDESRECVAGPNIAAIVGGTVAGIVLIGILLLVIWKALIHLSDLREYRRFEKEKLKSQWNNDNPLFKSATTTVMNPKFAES
Phagocyt inh – inhibitors of macrophage phagocytosis, primary screen, imaging, J774A.1 cells, IgG beads; AID 1029, 2008; 0.07% of 110,000 active; J774A.1 macrophage IgG-bead phagocytosis; inhibition, % at 5 µM;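 active = inhibition above the mean of the plate negative controls plus 5 SD, cut at about 13% in these data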;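 also: phagocytic index as fraction of beads internalized from green versus red external bead signal; plate controls were DMSO negative control for no effect and cytochalasin-D positive control for full effect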
MRP resist rev – reversal of MRP1-mediated doxorubicin resistance, primary screen, H69AR cells, doxorubicin co-treatment; H69AR cells + 2 uM doxorubicin, CellTiter-Glo, 72 h; differential viability (reversal), % at 10 µM; 0.04% of 85,000 active;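 active = viability drop by adding the cancer drug above about 55%, with treated viability meeting a 40% cutoff, limit read from the data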;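 also: viability without doxorubicin minus viability with 2 µM doxorubicin for each compound; larger differential means the compound sensitizes cells more to doxorubicin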
SDO1 yeast rescue – growth rescue of sdo1-depleted yeast, primary screen, S. cerevisiae, bone marrow failure model; S. cerevisiae sdo1-depleted JHY4D growth rescue, OD600 30 h; stronger effect = higher value; pdr5 snq2 efflux-pump mutant strain; z-score at 10 µM; AID 817, 2007; 0.21% of 140,000 active;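 active = z-score above 3 at both the 24 hr and the 30 hr optical density reads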;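 also: z-score against mean and SD of all compound wells on the same plate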
CD11b adhes enh – enhancers of CD11b/CD18 adhesion to fibrinogen, primary screen, K562 cells, luminescence | activation, % at 10 µM | ATPlite luminescence | Integrin beta-2 (Homo sapiens) + Integrin alpha-M (Homo sapiens), P05107+P11215 | 0.07% of 93,000 active;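 active = 10 µM primary screen giving 50% or more activity, confirmed by 40% or more on retest at that dose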
MRP-1 activ – H69AR viability gain despite doxorubicin, primary screen, MRP-1 activator project, H69AR cells, CellTiter-Glo; 0.61% of 140,000 active; viability increase, % at 10 µM; viability rescue;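 active = viability gain under doxorubicin at or above a set limit, the compound median plus 3 SD, cut at about 4.7% in these data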;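 also: MRP-1 overexpressing cells given doxorubicin 25 µM after compound pretreatment; 18-22 h compound pretreatment then 72 h with doxorubicin before readout; 0% = doxorubicin-only wells and 100% = vehicle-treated cells without doxorubicin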
Active calls of the source: *; x = no result shown; + = active, no number; [ ] = another dose, or the depositor's remark. Compounds with a hit are over-represented: about 1.3% of the library has one in this group of screens.

SMILES	CD11b adhes inh	Phagocyt inh	MRP resist rev	SDO1 yeast rescue	CD11b adhes enh	MRP-1 activ
CCOC(=O)/C(C#N)=C/c1c(OCC)n(CC)c2ccccc12	x	-11	x	-0.36	x	0
O=C(COC(=O)c1ccccc1OCc1ccc(Cl)cc1)NC1CC1	x	x	20	-1.7	x	-3
COC(=O)c1sc(N)c(C(=O)OC)c1COC(=O)CCNS(=O)(=O)c1ccc(C)cc1	x	0	x	0.84	x	-3
O=C(Nc1nc(=S)ss1)c1ccc(Cl)cc1Cl	114*	x	3	-0.44	-7	-2
C=CCn1c(C)cc(C(=O)COC(=O)[C@@H](NC(=O)c2ccccc2Cl)C(C)C)c1C	79*	-11	x	0.69	-9	2
O=C(CC1SC(=O)N(Cc2ccccc2)C1=O)Nc1nccs1 (configuration not stated)	-2	-4	x	0.04	0	12*
CCOP(=O)(OCC)C(NC(=O)Nc1cccc(Cl)c1)C(N)=O (configuration not stated)	5	-9	x	0.32	5	1
CC(O)(CS(=O)(=O)Cc1ccccc1)C(=O)Nc1ccc(C(F)(F)F)cc1 (configuration not stated)	17	-1	x	-0.65	-2	7.9*
CSc1nc2sc3c(c2c(=O)[nH]1)CCC(C)C3 (configuration not stated)	2	0	11	0.28	1	-1
CCCCCOc1ccc(OC(=O)c2ccncc2)cc1	16	x	-29	-0.08	8	-1
O=C(Nc1ccccc1)c1ccc(S(=O)(=O)NCC2CCCO2)cc1 (configuration not stated)	-5	0	19	0.9	113	-3
Oc1c(C(c2cccs2)N2CCN(c3ccccc3)CC2)sc2ncnn12 (configuration not stated)	x	x	-2	-0.14	x	14*
Cc1nc(=O)c(-c2ccccc2)c(C)n1Cc1ccccc1	-9	-1	8	0.65	-4	-3
Cc1cc(C(=O)c2ccc(C(C)(C)C)cc2)c(NC(=O)CCl)s1	x	-5	x	-0.38	x	-5
CSc1cccc(NC(=O)CSc2nc3ccccc3o2)c1	x	x	0	-1.3	x	-2
CC1CCCC(NC(=O)COC(=O)Cc2ccsc2)C1C (configuration not stated)	-15	-1	x	0.49	-1	0
CCOC(=O)C(Cc1c[nH]c2ccccc12)NC(=O)c1ccco1 (configuration not stated)	4	90*[artifact]	13	0.51	-2	-1
O=C(C[n+]1cccc2ccccc21)c1ccccc1	x	x	x	0.02	x	-2
C/C(=N\NC(=S)Nc1ccc(F)cc1)C1CC1	x	x	5	0.81	x	-3
Cn1c(=O)c2c(nc(N3CCCCCC3)n2Cc2cccc3ccccc23)n(C)c1=O	-19	0	64*	-2.1	1	-6
Cc1c(C)n(C)c2ccc(C(=O)NCc3cccs3)cc12	-1	0	25	-0.5	1	5.5*
CC(C)C1Cc2c(sc3[nH]c(=S)n(Cc4ccccc4)c(=O)c23)CO1 (configuration not stated)	53*	0	-20	-2.1	-6	-1
COc1cc2ncnc(NCc3ccccc3)c2cc1OC	-12	-1	x	0.85	-1	-4
CCOc1ccccc1N(CC(=O)O)S(=O)(=O)c1ccccc1	-1	2	-5	0.57	-3	4.8*
CCc1nnc(NC(=O)CCC(=O)N2CCN(Cc3ccc(Cl)cc3)CC2)s1	-2	0	-10	-0.09	1	6.3*
SMILES	CD11b adhes inh	Phagocyt inh	MRP resist rev	SDO1 yeast rescue	CD11b adhes enh	MRP-1 activ
C/C(=N\NS(=O)(=O)c1ccc(C)c([N+](=O)[O-])c1)c1cc2ccccc2o1	20	-1	x	-0.91	-3	-4
O=C(c1cnn2c(C(F)(F)F)cc(-c3cccs3)nc12)N1CCN(C(c2ccccc2)c2ccccc2)CC1	x	x	5	-0.97	x	8.3*
N#C/C(=N\Nc1ccc(Cl)cc1)C(=O)c1ccccc1	94*	-1	x	-1.8	-8	-3
CCCOc1ccc(Br)cc1CSC(=N)N	102*	4	x	0.53	-7	-2
Cc1cc(N/N=C/c2ccccc2Cl)nc(NCc2ccccc2)n1	x	-9	x	-1.7	x	7.1*
CC(C)NC(=S)N(C)C1(c2ccccc2Cl)CCCCC1=O (configuration not stated)	x	-9	x	-0.55	x	-1
Cc1cc(CSc2ccccc2)ccc1NC(=O)c1ccc(CN2CCOCC2)cc1	x	-6	x	-1.2	x	-2
COc1cccc(/C=N/NC(=O)C[n+]2ccccc2)c1O	x	-3	x	2	x	1
Cc1ccc(S(=O)(=O)N(C(=O)c2ccncc2)c2ccc(OC(=O)c3ccncc3)c3ccccc23)c(C)c1	72*	-2	x	-0.39	-1	2
O=C(NCc1ccccc1Cl)c1ccc2nc[nH]c2c1	1	-5	x	0.8	1	-1
Cc1ccc(-c2noc(CCC(=O)NCCN3CCN(Cc4ccccc4)CC3)n2)cc1	-2	0	7	0.77	0	-4
CCN1C(=O)/C(=C/C=C2/Sc3ccc4ccccc4c3N2CCO)SC1=S	x	123*[fluoresces]	x	0.38	x	-4
O=C(NC1CCCCC1)C1CCN(S(=O)(=O)c2cccs2)CC1	-18	0	-14	0.32	-3	0
COc1cccc(S(=O)(=O)NCc2ccc(C(=O)Nc3cccc(Cl)c3)cc2)c1	55*	-2	x	-0.52	1	0
CN1CCc2nc3sc(C(=O)C45CC6CC(CC(C6)C4)C5)c(N)c3cc2C1	13	-1	x	-1.8	118*	-5
CCc1nnc(NC(=O)CCC(=O)N2CCN(Cc3ccccc3)CC2)s1	16	0	9	0.74	0	-1
CC(C)=NN/C(N)=N/C(=S)Nc1ccc(C)cc1	x	-3	x	0.74	x	-3
O=[N+]([O-])c1cc([N+](=O)[O-])c2cccnc2c1Oc1ccccc1O	90*	-3	x	-0.34	-10	-3
Cc1ccc(CNC(=O)C(=O)NCC2OCCN2S(=O)(=O)c2ccc3c(c2)OCCO3)cc1 (configuration not stated)	x	x	x	-0.04	x	1
Clc1ccc(OCc2nnnn2-c2ccccc2)cc1	x	-6	x	0.01	x	7.3*
COc1ccc(OC)c(S(=O)(=O)N2CCC(C(=O)NCC3CCCO3)CC2)c1 (configuration not stated)	x	-1	-5	0.97	x	0
Cc1ccccc1-n1ncc2c(SCC(=O)N3c4ccccc4CC3C)ncnc21 (configuration not stated)	x	x	x	-0.28	x	0
Cc1sc(NC(=O)Cn2[nH]c(=O)c3ccccc3c2=O)nc1-c1ccccc1	x	x	x	0.55	x	-5
O=C1CCCN1CC(O)CS(=O)(=O)c1ccc(Cl)cc1 (configuration not stated)	-5	-1	x	0.77	1	-2
